Results from the supplement of paper PMC10849652.
About 7,900 targets were measured; listed, in parts, are those with a hit and a random draw of the rest. About 0.6% of all pairs of compound and target were hits.

Legend:
Assay in all cases: log2 fold change, soluble protein after heating vs DMSO (PISA); higher = thermal stabilisation; K562 cells, 10 uM, 30 min; active = over 0.2 and 3.5 SD of the protein, either way, in both replicates (recomputed)
[1] = compound: CN1CCN(CCOc2cc(OC3CCOCC3)c3c(Nc4c(Cl)ccc5c4OCO5)ncnc3c2)CC1 [saracatinib]
Method in brief: (§1)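 Values are thermal stability changes relative to control samples and are taken from duplicates. They are stated as log2 fold changes. Before quantification by TMTpro 16plex LC-MS/MS with equalised channel sums, K562 cells at 2×10^6 cells/mL were treated with 10 μM compound for 30 min, heated in aliquots for 3 min across 48°C-58°C, pooled, extracted in PBS with 0.5% NP-40 at 4°C, and centrifuged at 21,000xg for 90 min to give the soluble supernatant.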

[2] = compound: CN1CCN(c2nc(C3=C(c4c[nH]c5ccccc45)C(=O)NC3=O)c3ccccc3n2)CC1 [sotrastaurin]
Method in brief: as §1

[3] = compound: CN1CC[C@H](c2c(O)cc(O)c3c(=O)cc(-c4ccccc4Cl)oc23)[C@H](O)C1 [alvocidib]
Method in brief: as §1

[4] = compound: CN1CCc2c(c3ccccc3n2Cc2ccc(C(=O)NO)cc2)C1 [Tubastatin A]
Method in brief: as §1

[5] = compound: CNC(=O)C1=CC=CC=C1NC2=NC(=NC=C2Cl)NC3=C(C=C(C=C3)N4CCOCC4)OC
Method in brief: as §1

[6] = compound: CNC(=O)c1ccc(Nc2ncc(C(F)(F)F)c(NCc3nccnc3N(C)S(C)(=O)=O)n2)cc1 [defactinib]
Method in brief: as §1

[7] = compound: CNCc1ccc(-c2[nH]c3cc(F)cc4c3c2CCNC4=O)cc1 [rucaparib]
Method in brief: as §1

[8] = compound: CNc1nc(-c2ccc3c(N)n[nH]c3c2)cc(N2C[C@@H](C(=O)NC3CCCCC3)CC[C@H]2C)n1
Method in brief: as §1

[9] = compound: COC(=O)N[C@@H](C)CNc1nccc(-c2cn(C(C)C)nc2-c2cc(Cl)cc(NS(C)(=O)=O)c2F)n1 [encorafenib]
Method in brief: as §1

[10] = compound: COC(=O)[C@H](CCSC)NC(=O)C1=C(C=C(C=C1)NC[C@H](CS)N)C2=CC=CC=C2
Method in brief: as §1

[11] = compound: COC1=CC=C(C=C1)CN2C=CC3=C2C=C(C=C3)C(=O)NO
Method in brief: as §1

[12] = compound: CON(C)C(=O)N1N=C(c2cc(F)ccc2F)S[C@@]1(CCCN)c1ccccc1 [filanesib]
Method in brief: as §1

[13] = compound: CO[C@H]1C[C@@H]2CC[C@@H](C)[C@@](O)(O2)C(=O)C(=O)N2CCCC[C@H]2C(=O)O[C@H]([C@H](C)C[C@@H]2CC[C@H](n3cnnn3)[C@H](OC)C2)CC(=O)[C@H](C)/C=C(\C)[C@@H](O)[C@@H](OC)C(=O)[C@H](C)C[C@H](C)/C=C/C=C/C=C/1C [zotarolimus]
Method in brief: as §1

[14] = compound: COc1cc(C(=O)O)ccc1NC(=O)[C@@H]1N[C@@H](CC(C)(C)C)[C@](C#N)(c2ccc(Cl)cc2F)[C@H]1c1cccc(Cl)c1F [idasanutlin]
Method in brief: as §1

[15] = compound: COc1cc(Nc2ncc3c(n2)-c2ccc(Cl)cc2C(c2c(F)cccc2OC)=NC3)ccc1C(=O)O [alisertib]
Method in brief: as §1

[16] = compound: COc1cc2nc(-c3cc(F)ccc3O)nc(N[C@@H]3CNC[C@H]3C(C)(C)O)c2cc1OC
Method in brief: as §1

[17] = compound: COc1cc2ncnc(Nc3ccc(F)c(Cl)c3)c2cc1OCCCN1CCOCC1 [gefitinib]
Method in brief: as §1

[18] = compound: COc1cccc2cc(-c3nc([C@H]4CC[C@H](C(=O)O)CC4)n4ncnc(N)c34)[nH]c12
Method in brief: as §1

[19] = compound: CS(=O)(=O)CCNCc1ccc(-c2ccc3ncnc(Nc4ccc(OCc5cccc(F)c5)c(Cl)c4)c3c2)o1 [lapatinib]
Method in brief: as §1

[20] = compound: CS(=O)(=O)N1CCN(Cc2cc3nc(-c4cccc5[nH]ncc45)nc(N4CCOCC4)c3s2)CC1 [pictilisib]
Method in brief: as §1

Measured: log2 fold change

KDM3B (UniProt Q7LBC6)
Sequence of UniProt Q7LBC6 (Q7LBC6 whole entry, looked up): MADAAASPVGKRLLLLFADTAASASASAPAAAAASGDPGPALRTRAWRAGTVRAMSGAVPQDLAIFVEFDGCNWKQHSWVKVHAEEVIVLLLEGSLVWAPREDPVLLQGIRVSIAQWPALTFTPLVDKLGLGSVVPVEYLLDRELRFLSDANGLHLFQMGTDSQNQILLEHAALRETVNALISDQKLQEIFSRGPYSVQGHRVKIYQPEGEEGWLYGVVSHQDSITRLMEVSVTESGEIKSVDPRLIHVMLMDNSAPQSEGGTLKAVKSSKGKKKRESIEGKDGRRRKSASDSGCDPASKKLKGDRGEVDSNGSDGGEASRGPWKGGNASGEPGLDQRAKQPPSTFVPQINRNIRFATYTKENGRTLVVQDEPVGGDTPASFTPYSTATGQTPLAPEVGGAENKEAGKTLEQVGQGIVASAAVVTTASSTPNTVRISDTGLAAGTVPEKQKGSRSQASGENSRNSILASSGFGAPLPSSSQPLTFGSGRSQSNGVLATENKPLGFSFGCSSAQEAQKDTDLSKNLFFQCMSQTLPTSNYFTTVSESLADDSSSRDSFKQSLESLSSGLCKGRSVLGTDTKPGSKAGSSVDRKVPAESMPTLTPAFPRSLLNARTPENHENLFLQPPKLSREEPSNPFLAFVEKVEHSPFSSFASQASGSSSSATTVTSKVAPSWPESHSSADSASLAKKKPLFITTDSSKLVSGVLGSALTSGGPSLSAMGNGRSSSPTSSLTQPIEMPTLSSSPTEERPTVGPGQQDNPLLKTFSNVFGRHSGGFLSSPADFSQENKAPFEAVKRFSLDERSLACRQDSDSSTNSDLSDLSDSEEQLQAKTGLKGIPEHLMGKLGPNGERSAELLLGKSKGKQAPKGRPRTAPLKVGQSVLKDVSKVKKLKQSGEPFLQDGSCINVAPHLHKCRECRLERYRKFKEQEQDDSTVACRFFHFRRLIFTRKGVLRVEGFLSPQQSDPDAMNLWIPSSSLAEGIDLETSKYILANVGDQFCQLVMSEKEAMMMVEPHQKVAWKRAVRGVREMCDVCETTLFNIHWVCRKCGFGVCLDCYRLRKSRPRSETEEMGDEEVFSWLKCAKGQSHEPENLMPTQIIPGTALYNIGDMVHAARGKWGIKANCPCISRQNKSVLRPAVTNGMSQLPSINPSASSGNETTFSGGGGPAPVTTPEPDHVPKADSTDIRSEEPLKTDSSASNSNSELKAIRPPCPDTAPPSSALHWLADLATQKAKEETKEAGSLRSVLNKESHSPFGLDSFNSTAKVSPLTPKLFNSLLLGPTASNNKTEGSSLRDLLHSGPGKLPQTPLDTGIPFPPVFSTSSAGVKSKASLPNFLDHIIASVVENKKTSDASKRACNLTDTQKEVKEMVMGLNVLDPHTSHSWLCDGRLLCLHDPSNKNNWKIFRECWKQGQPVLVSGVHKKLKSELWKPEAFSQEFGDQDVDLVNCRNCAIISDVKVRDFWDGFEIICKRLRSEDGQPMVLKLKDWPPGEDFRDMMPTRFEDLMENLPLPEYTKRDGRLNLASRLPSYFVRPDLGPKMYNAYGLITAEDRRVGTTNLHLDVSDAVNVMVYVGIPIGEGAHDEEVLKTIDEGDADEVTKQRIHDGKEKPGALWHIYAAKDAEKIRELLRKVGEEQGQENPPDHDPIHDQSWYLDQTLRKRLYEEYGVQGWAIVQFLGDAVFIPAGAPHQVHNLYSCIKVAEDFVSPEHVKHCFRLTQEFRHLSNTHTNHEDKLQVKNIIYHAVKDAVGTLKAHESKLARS
inactive: [1] 0.01 | [2] -0.089 | [3] -0.091 | [4] -0.01 | [5] 0.072 | [6] -0.161 | [7] -0.058 | [8] -0.093 | [9] 0.054 | [10] -0.029 | [11] 0.01 | [12] 0.001 | [13] 0.033 | [14] -0.026 | [15] 0.021 | [16] 0.065 | [17] 0.008 | [18] -0.029 | [19] -0.014 | [20] 0.012

LMNA (UniProt P02545)
inactive: [1] 0.041 | [2] -0.083 | [4] -0.033 | [5] 0.003 | [6] -0.121 | [7] -0.08 | [8] -0.138 | [9] -0.019 | [10] 0.042 | [11] -0.093 | [12] 0.088 | [13] 0.018 | [14] 0.093 | [15] 0.096 | [16] -0.112 | [17] -0.014 | [18] 0 | [19] 0.028 | [20] 0.008
active: [3] -0.214

MAGEC2 (UniProt Q9UBF1)
inactive: [1] 0.092 | [2] -0.068 | [3] -0.034 | [4] -0.013 | [5] 0.015 | [6] -0.056 | [7] -0.021 | [8] -0.082 | [9] 0.079 | [10] 0.003 | [11] 0.018 | [12] -0.032 | [13] 0.039 | [14] -0.045 | [15] -0.044 | [16] 0.015 | [17] -0.018 | [18] -0.005 | [19] -0.004 | [20] 0.058

KLHDC4 (UniProt Q8TBB5)
active: [12] 0.435
inactive: [1] -0.006 | [2] -0.037 | [3] 0.074 | [4] -0.072 | [5] 0.02 | [6] 0.021 | [7] 0.115 | [8] -0.029 | [9] 0.106 | [10] -0.066 | [11] -0.045 | [13] 0.044 | [14] 0.199 | [15] -0.023 | [16] 0.076 | [17] 0.03 | [18] 0.1 | [19] -0.026 | [20] 0.029

MCCC2 (UniProt Q9HCC0)
Sequence of UniProt Q9HCC0 (Q9HCC0 whole entry, looked up): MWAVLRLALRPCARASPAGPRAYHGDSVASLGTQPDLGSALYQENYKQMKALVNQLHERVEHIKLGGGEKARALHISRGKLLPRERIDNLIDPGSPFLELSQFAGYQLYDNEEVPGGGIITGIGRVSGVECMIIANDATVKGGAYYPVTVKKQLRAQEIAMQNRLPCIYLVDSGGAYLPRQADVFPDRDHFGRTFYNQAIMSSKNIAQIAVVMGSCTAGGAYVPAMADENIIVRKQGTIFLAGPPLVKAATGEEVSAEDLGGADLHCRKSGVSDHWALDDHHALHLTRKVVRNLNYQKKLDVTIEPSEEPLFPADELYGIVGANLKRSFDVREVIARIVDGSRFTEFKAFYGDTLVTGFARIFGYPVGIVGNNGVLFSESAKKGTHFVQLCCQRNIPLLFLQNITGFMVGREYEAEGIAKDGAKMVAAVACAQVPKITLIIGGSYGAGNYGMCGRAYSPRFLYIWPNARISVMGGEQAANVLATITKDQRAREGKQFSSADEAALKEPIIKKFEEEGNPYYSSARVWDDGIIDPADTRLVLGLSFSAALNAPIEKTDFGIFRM
inactive: [1] 0.033 | [2] 0.018 | [3] 0 | [4] 0.004 | [6] 0.008 | [7] 0.012 | [8] -0.05 | [9] -0.033 | [10] -0.003 | [11] 0.137 | [12] -0.07 | [13] 0 | [14] -0.033 | [15] -0.057 | [16] -0.022 | [17] 0.006 | [18] 0.083 | [19] 0.001 | [20] -0.031
active: [5] -0.274

MAPKAPK5 (UniProt Q8IW41)
Sequence of UniProt Q8IW41 (Q8IW41 whole entry, looked up): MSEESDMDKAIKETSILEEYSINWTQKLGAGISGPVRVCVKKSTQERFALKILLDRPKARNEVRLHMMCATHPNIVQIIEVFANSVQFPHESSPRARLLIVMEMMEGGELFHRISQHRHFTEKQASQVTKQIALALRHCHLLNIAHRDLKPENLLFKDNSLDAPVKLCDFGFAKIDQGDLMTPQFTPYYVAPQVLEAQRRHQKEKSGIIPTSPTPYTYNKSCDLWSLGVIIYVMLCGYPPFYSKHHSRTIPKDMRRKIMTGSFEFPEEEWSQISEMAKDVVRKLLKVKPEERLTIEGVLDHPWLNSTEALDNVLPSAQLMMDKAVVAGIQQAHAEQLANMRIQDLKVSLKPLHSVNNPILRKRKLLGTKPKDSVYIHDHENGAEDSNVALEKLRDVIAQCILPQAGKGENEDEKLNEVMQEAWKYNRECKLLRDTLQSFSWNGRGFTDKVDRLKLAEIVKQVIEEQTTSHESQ
inactive: [1] 0.008 | [2] -0.028 | [3] 0.062 | [4] 0.036 | [5] -0.02 | [6] -0.032 | [7] 0.095 | [8] -0.039 | [9] -0.016 | [10] 0 | [11] -0.011 | [12] -0.133 | [13] 0.009 | [14] -0.017 | [15] -0.084 | [16] 0.269 | [17] 0 | [18] -0.038 | [19] 0.078 | [20] 0.134

MIEN1 (UniProt Q9BRT3)
Sequence of UniProt Q9BRT3 (Q9BRT3 whole entry, looked up): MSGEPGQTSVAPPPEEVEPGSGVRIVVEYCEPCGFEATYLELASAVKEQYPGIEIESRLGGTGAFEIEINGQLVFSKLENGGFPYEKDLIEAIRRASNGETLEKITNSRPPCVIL
inactive: [1] 0.049 | [2] -0.067 | [3] -0.141 | [4] 0.069 | [5] -0.002 | [6] -0.067 | [7] -0.032 | [8] -0.019 | [9] -0.051 | [10] 0.129 | [11] -0.084 | [12] 0.085 | [13] 0.015 | [14] -0.009 | [15] 0.034 | [16] 0.061 | [17] 0.027 | [18] 0.001 | [19] -0.016 | [20] 0.001

MARK3 (UniProt P27448)
inactive: [1] 0.024 | [3] -0.011 | [4] 0.058 | [5] -0.367 | [6] -0.176 | [7] -0.016 | [8] -0.069 | [9] 0.096 | [10] 0.033 | [11] 0.008 | [12] 0.054 | [13] 0.062 | [14] 0.091 | [15] 0.05 | [16] -0.219 | [17] -0.002 | [18] -0.063 | [19] 0.022 | [20] -0.033
active: [2] -0.434

KDELR2 (UniProt P33947)
Sequence of UniProt P33947 (P33947 whole entry, looked up): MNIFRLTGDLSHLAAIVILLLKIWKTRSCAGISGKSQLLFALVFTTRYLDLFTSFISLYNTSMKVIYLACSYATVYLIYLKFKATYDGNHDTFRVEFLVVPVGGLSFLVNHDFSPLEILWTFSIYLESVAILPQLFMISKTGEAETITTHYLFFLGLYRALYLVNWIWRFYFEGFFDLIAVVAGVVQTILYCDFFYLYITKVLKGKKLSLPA
inactive: [1] 0.094 | [2] 0.061 | [3] 0.018 | [4] -0.295 | [5] 0.04 | [6] -0.004 | [7] -0.072 | [8] -0.058 | [9] -0.005 | [10] 0.023 | [11] -0.155 | [12] -0.105 | [13] 0.035 | [14] -0.162 | [15] -0.014 | [16] -0.136 | [17] -0.064 | [18] 0.048 | [19] -0.127 | [20] -0.013

MAPK9 (UniProt P45984)
Sequence of UniProt P45984 (P45984 whole entry, looked up): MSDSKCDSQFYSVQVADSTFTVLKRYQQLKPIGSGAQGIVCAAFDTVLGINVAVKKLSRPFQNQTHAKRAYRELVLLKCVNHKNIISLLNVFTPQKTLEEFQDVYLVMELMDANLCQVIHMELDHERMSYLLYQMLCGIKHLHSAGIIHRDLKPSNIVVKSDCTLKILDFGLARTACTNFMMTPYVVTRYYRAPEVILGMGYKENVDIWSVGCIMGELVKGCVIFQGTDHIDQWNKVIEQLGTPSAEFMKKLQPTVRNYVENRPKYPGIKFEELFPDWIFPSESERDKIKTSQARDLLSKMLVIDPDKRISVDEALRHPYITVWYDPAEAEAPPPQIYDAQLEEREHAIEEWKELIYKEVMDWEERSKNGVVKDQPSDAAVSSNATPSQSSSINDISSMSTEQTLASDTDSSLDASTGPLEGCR
active: [5] 0.328
inactive: [1] -0.118 | [2] 0.046 | [3] 0.002 | [4] -0.013 | [6] 0.003 | [7] -0.02 | [8] 0 | [9] 0.018 | [10] 0.029 | [11] -0.004 | [12] -0.01 | [13] -0.022 | [14] -0.062 | [15] -0.072 | [16] 0.043 | [17] 0.009 | [18] 0.001 | [19] -0.039 | [20] 0.075

LUC7L3 (UniProt O95232)
inactive: [1] -0.003 | [2] 0.013 | [3] -0.049 | [4] -0.007 | [6] -0.113 | [7] -0.008 | [8] -0.048 | [9] 0.028 | [10] -0.003 | [11] 0.106 | [12] 0.083 | [13] 0.003 | [14] 0.031 | [15] -0.009 | [16] 0.021 | [17] -0.04 | [18] 0.011 | [19] 0.045 | [20] 0.011
active: [5] -0.314

MAPK14 isoform 2 (UniProt Q16539)
Sequence of UniProt Q16539 (Q16539 whole entry, looked up): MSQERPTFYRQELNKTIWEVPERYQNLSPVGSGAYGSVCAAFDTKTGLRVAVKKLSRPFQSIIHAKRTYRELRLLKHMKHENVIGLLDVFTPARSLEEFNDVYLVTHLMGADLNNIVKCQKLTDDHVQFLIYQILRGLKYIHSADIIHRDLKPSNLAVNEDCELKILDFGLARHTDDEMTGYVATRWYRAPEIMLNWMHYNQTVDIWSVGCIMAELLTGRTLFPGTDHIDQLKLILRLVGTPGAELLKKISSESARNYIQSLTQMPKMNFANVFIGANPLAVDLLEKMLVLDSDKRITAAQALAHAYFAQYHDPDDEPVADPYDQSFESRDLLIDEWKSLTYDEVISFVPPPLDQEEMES
active: [9] 0.91
inactive: [1] 0.486 | [2] -0.085 | [3] -0.021 | [4] 0.145 | [5] 0.559 | [6] -0.25 | [7] 0.127 | [8] -0.029 | [10] -0.014 | [11] 0 | [12] 0.016 | [13] -0.033 | [14] -0.018 | [15] -0.058 | [16] -0.005 | [17] 0.811 | [18] 0.319 | [19] -0.034 | [20] -0.114

LSR (UniProt Q86X29)
Sequence of UniProt Q86X29 (Q86X29 whole entry, looked up): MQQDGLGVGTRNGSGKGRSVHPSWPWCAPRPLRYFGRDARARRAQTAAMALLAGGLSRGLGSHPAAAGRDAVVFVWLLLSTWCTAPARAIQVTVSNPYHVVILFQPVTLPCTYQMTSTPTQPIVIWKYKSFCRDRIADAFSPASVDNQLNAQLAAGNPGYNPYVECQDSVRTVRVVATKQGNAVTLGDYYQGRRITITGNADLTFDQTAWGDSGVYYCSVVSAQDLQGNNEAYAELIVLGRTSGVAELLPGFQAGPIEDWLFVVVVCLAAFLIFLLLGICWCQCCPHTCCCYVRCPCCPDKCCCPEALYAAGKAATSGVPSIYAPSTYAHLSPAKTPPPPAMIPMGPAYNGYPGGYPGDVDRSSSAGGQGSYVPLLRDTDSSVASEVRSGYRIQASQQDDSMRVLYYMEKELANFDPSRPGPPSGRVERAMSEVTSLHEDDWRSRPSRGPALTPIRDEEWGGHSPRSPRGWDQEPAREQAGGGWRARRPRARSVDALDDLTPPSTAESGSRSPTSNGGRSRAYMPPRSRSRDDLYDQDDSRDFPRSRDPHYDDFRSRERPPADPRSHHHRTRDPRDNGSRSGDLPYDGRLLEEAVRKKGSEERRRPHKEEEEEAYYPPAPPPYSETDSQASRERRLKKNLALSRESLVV
inactive: [1] -0.003 | [2] 0.023 | [3] -0.018 | [4] 0.012 | [5] -0.074 | [6] -0.053 | [7] -0.023 | [8] 0.095 | [9] 0.042 | [10] 0.031 | [11] 0.107 | [12] 0.116 | [13] -0.011 | [14] -0.022 | [15] -0.122 | [16] 0.027 | [17] 0.021 | [18] 0.033 | [19] -0.056 | [20] 0.121

LARP7 isoform 3 (UniProt Q4G0J3)
active: [3] -0.234 | [6] -0.328 | [11] -0.258
inactive: [1] 0.015 | [2] -0.076 | [4] -0.002 | [5] -0.04 | [7] -0.164 | [8] 0.003 | [9] 0.034 | [10] -0.019 | [12] 0.071 | [13] 0.082 | [14] -0.019 | [15] -0.007 | [16] -0.165 | [17] 0.001 | [18] 0.042 | [19] 0.082 | [20] -0.041

LNPK (UniProt Q9C0E8)
Sequence of UniProt Q9C0E8 (Q9C0E8 whole entry, looked up): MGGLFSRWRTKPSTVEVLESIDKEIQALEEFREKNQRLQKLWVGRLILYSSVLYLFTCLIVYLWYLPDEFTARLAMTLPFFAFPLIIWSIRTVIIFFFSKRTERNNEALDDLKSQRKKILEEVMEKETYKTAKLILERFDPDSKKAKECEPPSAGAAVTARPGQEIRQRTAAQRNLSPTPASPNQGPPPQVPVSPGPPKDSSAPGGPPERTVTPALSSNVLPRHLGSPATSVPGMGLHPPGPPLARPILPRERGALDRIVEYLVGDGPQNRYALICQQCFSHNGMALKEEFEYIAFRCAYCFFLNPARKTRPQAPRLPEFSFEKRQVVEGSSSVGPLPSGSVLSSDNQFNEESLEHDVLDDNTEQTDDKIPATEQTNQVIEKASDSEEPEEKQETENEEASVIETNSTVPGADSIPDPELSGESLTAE
inactive: [1] 0.085 | [2] 0.047 | [3] -0.006 | [4] -0.034 | [5] 0.012 | [6] 0.009 | [7] -0.015 | [8] -0.045 | [9] -0.013 | [10] 0.039 | [11] 0.007 | [12] -0.005 | [13] -0.049 | [14] -0.002 | [15] -0.034 | [16] 0.001 | [17] 0.025 | [18] 0.079 | [19] -0.008 | [20] 0.017
